FLuc inh-1: blocks purified firefly luciferase enzyme activity. Potency, µM (titrated, usually from 115 µM), usual class: inhibitors. 2.5% of 76,000 active. P08659. AID 1347043. purified P. pyralis luciferase, luminescence, biochemical; note: % is set by controls: 0 for no effect and ±100 for the full control effect; nearly all actives have a fitted effect of over 65% in size
Target sequence (P08659 whole entry, looked up): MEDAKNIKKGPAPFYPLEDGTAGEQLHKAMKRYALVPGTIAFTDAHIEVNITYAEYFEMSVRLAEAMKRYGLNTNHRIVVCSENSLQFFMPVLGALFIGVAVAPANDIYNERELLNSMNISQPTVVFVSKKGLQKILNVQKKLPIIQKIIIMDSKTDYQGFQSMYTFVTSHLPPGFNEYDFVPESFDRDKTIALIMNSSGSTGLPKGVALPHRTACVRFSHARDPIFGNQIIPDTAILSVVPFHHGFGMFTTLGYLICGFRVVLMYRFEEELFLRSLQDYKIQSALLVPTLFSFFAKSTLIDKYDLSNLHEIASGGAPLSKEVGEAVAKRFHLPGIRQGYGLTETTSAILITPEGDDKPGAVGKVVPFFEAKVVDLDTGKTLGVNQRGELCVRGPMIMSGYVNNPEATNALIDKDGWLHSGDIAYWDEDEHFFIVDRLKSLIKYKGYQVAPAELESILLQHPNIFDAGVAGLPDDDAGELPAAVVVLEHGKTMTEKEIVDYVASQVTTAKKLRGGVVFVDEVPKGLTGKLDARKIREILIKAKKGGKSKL
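Cell-free enzyme assay, 10nM P. pyralis luciferase, luciferin and ATP each at 10uM. Inhibition profiled over a 6-point titration, read as luminescence.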
3T3 cytotox: cytotoxic compounds in NIH 3T3 cells; NIH 3T3 viability, CellTiter-Glo ATP luminescence, 48-72 h; Potency, µM (series often up to 96.7 µM), for the others: at the highest dose activity change, negative = cytotoxicity, hits mostly inhibitors; 4.3% of 94,000 active; AID 1345082; note: % is set by controls: 0 for no effect and ±100 for the full control effect; nearly all actives have a fitted effect of over 55% in size
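Cells were seeded at 400 per well, treated with pin-transferred compound, and kept 48 or 72 hr at 37 °C before CellTiter-Glo addition and luminescence imaging of cellular ATP.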
NPR1 antag: antagonists of human natriuretic peptide receptor Npr1; P16066; HEK293 hNpr1 GloSensor cGMP, ANP-stimulated luminescence; Potency, µM (series often up to 46.3 µM), for the others: at the top dose activity change, negative = inhibition, hits mostly inhibitors; 1.6% of 76,000 active; AID 1347048; calls by dose curve; note: % is set by controls: 0 for no effect and ±100 for the full control effect; nearly all actives have a fitted effect of over 60% in size
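HEK293 cells stably expressing human Npr1 and cGMP GloSensor pGS-40F, loaded 2 h with 2% GloSensor reagent, given compound 30 min at room temperature. Luminescence read before and 20 min after 0.1 nM hNppA.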
GPT2 inhibitor: GPT2 alanine aminotransferase inhibition; 0.25% of 100,000 active; Potency, µM (series often up to 57.7 µM), for inactives: top-dose activity change, negative = inhibition, most hits filed as inhibitors; Q8TD30; Recombinant GPT2, coupled pyruvate oxidase/HRP Amplex Red fluorescence; note: % is set by controls: 0 for no effect and ±100 for the full control effect; nearly all actives have a fitted effect of over 60% in size
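Fluorescence read-out: pyruvate from GPT2 turnover coupled to pyruvate oxidase, HRP and Amplex Red (0.2mM ThPP, 0.2U/mL PO and HRP, 50uM Amplex final). Substrates 250uM a-KG, 2mM L-alanine; enzyme 10ng/uL; 30 min RT.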
HEK293 tox: kills HEK 293 cells; HEK 293 viability, ATP luminescence (CellTiter-Glo), 48-72 h; Potency, µM (series often up to 115 µM), for the others: at the top dose activity change, negative = cytotoxicity, usual class: inhibitors; 6.6% of 94,000 active; AID 1345083; note: % is set by controls: 0 for no effect and ±100 for the full control effect; nearly all actives have a fitted effect of over 60% in size
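Pintool-delivered compounds were incubated with HEK 293 cells (250 cells/well) at 37 degree Celsius for 48 or 72 hr. ATP-dependent luminescence (CellTiter-Glo) then reported remaining viable cells.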
FLuc SDR -ATP: firefly luciferase binding stabilization, ATP absent; Purified FLuc-C-HiBiT, Nano-Glo HiBiT luminescence, no ATP; 7.8% of 1,300 active; shares compounds with FLuc inh-1; Potency, µM (doses to about 32.7 µM), for the others: at the top dose activation (signal gain), hits mostly activators; AID 1963318; note: nearly all actives have a fitted effect of over 55% in size
FLuc SDR ATP: firefly luciferase binding stabilization, ATP added; shares compounds with FLuc inh-1; purified FLuc-C-HiBiT + ATP, HiBiT complementation luminescence; Potency, µM (highest dose often 32.7 µM), inactives show at the top dose activation (gain of signal), hits mostly activators; 8.7% of 1,300 active; AID 1963319;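 note: signal reports ligand binding via conformational change of the enzyme rather than luciferase catalysis; % of control where 0% means no effect; nearly all actives have a fitted effect of over 55% in size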
FLuc inh-2: blocks firefly luciferase enzymatic activity; shares compounds with FLuc inh-1; purified FLuc-C-HiBiT enzyme, luciferin luminescence; Potency, µM (highest dose often 32.7 µM), without a hit: at the highest dose activity change, negative = inhibition, hits mostly inhibitors; 42% of 1,300 active; AID 1963320; note: % is set by controls: 0 for no effect and ±100 for the full control effect; nearly all actives have a fitted effect of over 70% in size
* marks the source's active call; other numbers are inactive results; [ ] = another dose, or the depositor's remark. Only some compounds are listed: those with a hit (about 10% of all), similar ones and a draw of the others. Unless noted, calls come from the whole dose curve; as a rule, active = well fitted curve in the direction sought with a large enough effect; inconclusive = small, poorly fitted or top-dose-only effect, or another doubt; inactive = no such curve, though single readings can be large; an effect the other way counts as inactive or inconclusive. Potency is the fitted concentration of half-maximal effect.

For CSCC(=O)Nc1nn(-c2ccc(F)cc2)c2cccc(N3CCOCC3)c12 the results were FLuc inh-1 6.3µM*, 3T3 cytotox inconclusive, NPR1 antag inconclusive, GPT2 inhibitor -21%, HEK293 tox inconclusive, FLuc SDR -ATP 23%, FLuc SDR ATP 16% and FLuc inh-2 inconclusive.
`CC(C)c1nc(-c2ccc(OC3CCN(C(=O)c4ccccc4F)C3)cc2)no1` (stereo not given) gave 3T3 cytotox inconclusive, GPT2 inhibitor -20% and HEK293 tox inconclusive.
Screening COc1ccc(CC(=O)Nc2ccc(-c3nc4ccccc4s3)cc2Cl)cc1 returned FLuc SDR -ATP 16%, FLuc SDR ATP 13% and FLuc inh-2 -11%.
Screening CCOc1cc2sc(N3CCC(C(=O)Nc4ccc(C(C)C)cc4)CC3)nc2cc1Br returned FLuc SDR -ATP 16%, FLuc SDR ATP inconclusive and FLuc inh-2 7µM*.
Screening Cc1ccc(-c2ncc[nH]2)cc1NC(=O)c1ccc(OCc2ccccn2)cc1 returned GPT2 inhibitor 3%.
`CC(=O)Nc1ccc(CN2CCCC(c3nc4ccc(F)cc4c(=O)[nH]3)C2)cc1` (stereo not given) gave FLuc inh-1 inactive, 3T3 cytotox inconclusive, NPR1 antag 3%, GPT2 inhibitor inactive and HEK293 tox inconclusive.
`O=C(NCc1ccccc1F)C1CCCN(Cc2cccc(-c3ccc(F)cc3F)c2)C1` (stereo not given) gave 3T3 cytotox inconclusive, GPT2 inhibitor 1% and HEK293 tox inconclusive.
`C#CCNC(=O)c1nc(-c2ccc(Cl)cc2Cl)c2ccccn12` gave 3T3 cytotox inconclusive, GPT2 inhibitor -12% and HEK293 tox inconclusive.
COc1ccc(C(=O)Nc2cc(C(C)C)c(O)c(S(=O)(=O)c3ccc(Cl)cc3)c2C)cc1 was read as FLuc SDR -ATP 12%, FLuc SDR ATP 12% and FLuc inh-2 inconclusive.
Screening CCOc1ccccc1CN1CCN(c2cccc(C#N)n2)CC1CCO (stereo not given) returned FLuc inh-1 inactive, 3T3 cytotox inconclusive, NPR1 antag 1%, GPT2 inhibitor inactive and HEK293 tox inconclusive.
For Cc1nn(C)c(C)c1-c1ccnc(NCC2CC(=O)N(C3CCCC3)C2)n1 (stereo not given) the results were FLuc inh-1 inactive, 3T3 cytotox -26%, NPR1 antag 8%, GPT2 inhibitor -16% and HEK293 tox inconclusive.
Cc1ccc(-n2ncc3c(NC4CCCC4)ncnc32)cc1 was read as FLuc SDR -ATP inconclusive, FLuc SDR ATP inconclusive and FLuc inh-2 0.62µM*.
CN1C[C@@H](NC(=O)Nc2cccc(C#N)c2)C[C@H]1c1nc(-c2ccccn2)no1 was read as FLuc inh-1 inactive, 3T3 cytotox -9%[174 µM], NPR1 antag -3%[70.6 µM], GPT2 inhibitor -4%[88.5 µM] and HEK293 tox inconclusive.
`COc1ccccc1-c1ccc2ncc(Nc3cccnc3OC)n2n1` gave FLuc inh-1 inactive, 3T3 cytotox inconclusive, NPR1 antag -14%[70.6 µM], GPT2 inhibitor inactive and HEK293 tox inconclusive.
`O=[S+]([O-])(c1ccc(Cl)cc1)c1nnn2c1nc(NC1CCCC1)c1ccccc12` gave 3T3 cytotox inconclusive, GPT2 inhibitor -12% and HEK293 tox inconclusive.
`COC(=O)CN1C(=O)N(CCc2ccccc2)C2(CCN(Cc3ccccn3)CC2)C1=O` gave FLuc inh-1 inactive, 3T3 cytotox 4%, NPR1 antag 7%, GPT2 inhibitor inactive and HEK293 tox 2%.
For c1ccc(-c2noc(-c3nc(C4CC4)no3)n2)cc1 the results were FLuc inh-1 2.5µM*, 3T3 cytotox -6%, NPR1 antag inconclusive, GPT2 inhibitor inactive, HEK293 tox inconclusive, FLuc SDR -ATP 17%, FLuc SDR ATP 19% and FLuc inh-2 inconclusive.
For Cc1ccc(C(=O)Nc2onc3c2CCCC3)cc1 the results were FLuc SDR -ATP inconclusive, FLuc SDR ATP 3.9µM* and FLuc inh-2 0.99µM*.
Screening O=C(NC1CC1)[C@@H]1C[C@H](Oc2ccccc2)CN1C(=O)c1cc2ccccc2[nH]1 returned FLuc inh-1 inconclusive, 3T3 cytotox -6%, NPR1 antag -4%, GPT2 inhibitor inactive and HEK293 tox -28%.
Screening Cc1ccc(-c2nocc2CCC(=O)NCc2ccc(Cl)cc2)cc1 returned FLuc inh-1 inactive, 3T3 cytotox inconclusive, NPR1 antag -10%, GPT2 inhibitor -3% and HEK293 tox inconclusive.
COC(=O)[C@@H]1Cc2ncn(Cc3ccc(OC)cc3)c2CN1S(=O)(=O)c1ccc(OC)cc1 was read as FLuc inh-1 inactive, 3T3 cytotox inconclusive, NPR1 antag 2%, GPT2 inhibitor -12% and HEK293 tox -5%.
`Cc1ccc(NC(=O)Nc2ccc(C)n(CC(=O)NCC(C)C)c2=O)cc1` gave FLuc inh-1 0.89µM*, 3T3 cytotox inconclusive, NPR1 antag -29%, GPT2 inhibitor -18%, HEK293 tox inconclusive, FLuc SDR -ATP 3.9µM*, FLuc SDR ATP inconclusive and FLuc inh-2 1.1µM*.
`CC(=O)N1CCn2cc(C(=O)Nc3ccc(Cl)cc3Cl)nc2C1` gave 3T3 cytotox inconclusive, GPT2 inhibitor inconclusive and HEK293 tox -28%.
